# Measurements: PubChem BioAssay
# Test: small-molecule microarray binders of probe aDKK1, primary screen, biochemical, biotinylated probe, 635/667 nm fluorescence (AID 1099);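 note: score merges 667nm spot fluorescence with signal to noise across triplicate slides; reference of the scale not given here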
# Conditions: higher = more signal
row,Compound,composite z-score
1,NC(=O)NCC#Cc1ccc2c(c1)[C@]1(C(=O)N2)[C@H](C(=O)O)[C@H]2C(=O)O[C@H](c3ccccc3)[C@H](c3ccccc3)N2[C@@H]1c1ccc(OCCO)cc1,0.0638
2,[N-]=[N+]=Nc1ccccc1C[C@]1(C(=O)N2CCOCC2)N=C(c2ccc(OCCCO)cc2)O[C@H]1c1ccccc1,1.45
3,COc1ccc(C#Cc2ccc3c(c2)[C@]2(C(=O)N3)[C@H](c3ccc(O)cc3)N3[C@H](c4ccccc4)[C@H](c4ccccc4)OC(=O)[C@H]3[C@@H]2C(=O)O)cc1,-0.901
4,O=C1O[C@@H](c2ccccc2)[C@@H](c2ccccc2)N2[C@@H](c3ccc(OCCO)cc3)[C@]3(C(=O)Nc4ccccc43)[C@@H](C(=O)O)[C@H]12,-0.483
5,C=C(/C(=C/C[C@H](OC(C)=O)c1cccc(OCCO)c1)c1cnc2ccccc2c1)C(C)C,-0.104
6,COc1ccc([Si](C)(C)[C@H]2[C@H](CCn3cc([C@H](O)c4ccccc4)nn3)O[C@@]3(C(=O)N(Cc4ccc(N5C(=O)c6cccc7cccc5c67)cc4)c4ccccc43)[C@@H]2C)cc1,0.0396
7,CCC(CC)C(O)C1C=CC2C(=O)N(c3ccccc3)C(=O)C2N1Nc1ccc(C(C)C)cc1 (stereo unspecified),0.789
8,COC1OC[C@]2(C)[C@H]3C4=C(CN2C(=O)OC(C)(C)C)[C@H](C)C(CO)C(CO)C4CC[C@@H]13 (stereo partly specified),1.39
9,COC(=O)[C@@]1(Cc2ccccc2N=[N+]=[N-])N=C(c2ccc(OCCCO)cc2)O[C@H]1c1ccccc1N=[N+]=[N-],0.793
10,CC1CC/C=C\[C@H]2OC34C=CCN(C(C)C)C(=O)[C@H]3N(CCCCCCO)C(=O)[C@@H]4C2C(=O)O1 (stereo partly specified),-0.242
11,COC(=O)[C@@]1(Cc2ccc(OC)cc2)[C@H]2c3cc(C(=O)N4CCCC4)n(Cc4cccc5ccccc45)c3C[C@H]2CN1C(=O)c1ccccc1,0.741
12,COc1ccc([Si](C)(C)[C@H]2[C@H](CC(=O)N(CCO)Cc3ccccc3)O[C@@]3(C(=O)N(Cc4cccc(N5CCOC5=O)c4)c4ccccc43)[C@@H]2C)cc1,-0.21
13,Cc1cc(C)c(C(O)C2C=CC3C(=O)N(c4ccccc4)C(=O)C3N2Nc2ccc(C(C)C)cc2)c(C)c1 (stereo unspecified),1.19
14,C=C(/C(=C/C[C@@H](OC(C)=O)c1cccc(OCCO)c1)c1cc(C(=O)OC)ccc1OC)C(C)C,0.153
15,O=C1O[C@H](c2ccccc2)[C@H](c2ccccc2)N2[C@H]1[C@@H](C(=O)Nc1nc3ccccc3s1)[C@]1(C(=O)Nc3ccc(C#CC4(O)CCCCCC4)cc31)[C@H]2c1ccccc1OCCO,-0.074
16,CN1C(=O)C2C=CC(C(O)C#Cc3ccccc3)N(Nc3ccccc3)C2C1=O (stereo unspecified),0.932
17,C=CC[C@@]1(C(=O)N2CCOCC2)N=C(c2ccc(OCCCO)cc2)O[C@@H]1c1ccccc1CN=[N+]=[N-],0.906
18,COc1cc(OC)c(C(O)C2C=CC3C(=O)N(C)C(=O)C3N2NC(=O)OC(C)(C)C)cc1Br (stereo unspecified),0.993

row,Compound,composite z-score
1,CC(C)(C)OC(=O)CC[C@]1(C(=O)NCc2ccccc2)N=C(c2ccc(OCCCO)cc2)O[C@H]1c1ccccc1CN=[N+]=[N-],0.242
2,CCCCCCc1nc(C2CC2)cc2c1[Si](C(C)C)(C(C)C)O[C@H]2c1ccccc1,-0.312
3,COc1ccc(NC(=O)O[C@H]2[C@H](OC(=O)Nc3ccccc3)[C@H](OC(=O)Nc3ccccc3)[C@@H](OC)O[C@@H]2CO)cc1,0.891
4,COc1ccc([Si](C)(C)[C@@H]2[C@@H](CCO)O[C@]3(C(=O)N(Cc4ccc(N5CCCCC5=O)cc4)c4ccccc43)[C@H]2C)cc1,-0.128
5,COC(=O)c1cn(C[C@@H](Cc2ccccc2)NC(=O)N[C@H](CO)CCc2oc(C(C)=O)c(C(=O)OC)c2C(=O)OC)nn1,0.067
6,C=C(CCCC)/C(=C/C[C@@H](OC(=O)c1ccncc1)c1ccccc1OCCO)c1cnc2ccccc2c1,0.276
7,O=C1NC(=O)C2C1C=CC(C(O)c1ccco1)N2Nc1ccccn1 (stereo unspecified),-0.0191
8,C=CCC(OC(C)=O)[C@@H]1[C@@H](N(Cc2cc3ccccc3o2)C(=O)c2ccc(C)cc2)c2cc(OCCCO)ccc2N1C(=O)Cc1ccc(OC)cc1 (stereo partly specified),-0.199
9,C=CCC(OC(C)=O)[C@@H]1[C@@H](N(Cc2ccc(-c3cccc(C(F)(F)F)c3)o2)C(=O)c2ccc(-c3ccccc3)cc2)c2cc(OCCCO)ccc2N1C(=O)c1ccc2ccccc2n1 (stereo partly specified),0.148
10,CN1C(=O)C2C=CC(C(O)c3cccc(O)c3)N(Nc3ccccc3)C2C1=O (stereo unspecified),0.14
11,CN1C(=O)C2C=CC(C(O)COCc3ccccc3)N(N(c3ccccc3)c3ccccc3)C2C1=O (stereo unspecified),0.553
12,COCCCNC(=O)[C@]1(CCS(=O)(=O)c2ccccc2)N=C(c2ccc(OCCCO)cc2)O[C@@H]1c1ccccc1N=[N+]=[N-],1.1
13,O=C1C2C=CC(C(O)c3ccccc3)N(Nc3ccccc3F)C2C(=O)N1c1ccccc1 (stereo unspecified),-0.168
14,CCOC(=O)c1ccc(NC(=O)O[C@H]2[C@H](OC(=O)Nc3ccc4c(c3)OCO4)[C@@H](OC(=O)Nc3ccc4c(c3)OCO4)[C@@H](OC)O[C@@H]2CO)cc1,0.164
15,COc1ccc([Si](C)(C)[C@@H]2[C@@H](CC(=O)N3Cc4ccccc4C[C@H]3CO)O[C@]3(C(=O)N(C)c4ccccc43)[C@H]2C)cc1,0.405
16,O=C(NCC(F)(F)F)[C@@H]1c2ccccc2C(=O)N(Cc2ccccc2C(F)(F)F)[C@H]1c1ccc(CO)cc1,0.757
17,OCC1CC(c2ccccc2)=NO1 (stereo unspecified),-0.217
18,C=CCNC(=O)[C@@H]1[C@H]2C(=O)O[C@H](c3ccccc3)[C@H](c3ccccc3)N2[C@H](c2ccc(O)cc2)[C@@]12C(=O)N(C(=O)OCCOC)c1ccc(C#CC3(O)CCCCCC3)cc12,-0.227
